Screens deposited in PubChem by National Center for Advancing Translational Sciences (NCATS).
Methyltransferases = Primary Screen for Target Class Profiling of Small Molecule Inhibitors of Methyltransferases; purified enzyme, MTase-Glo SAH luminescence; active compounds read low; calls only at 40 µM; actives 3.9% (n = 25,000); AID 1745853, 2022; call rule not given here
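Each enzyme was reacted with SAM and its substrate, with compounds tested once at 40 uM; SAH formed was read by MTase-Glo luminescence.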
* marks the source's active call; other numbers are inactive results; i = inactive; + = active, no number; ! = repeats disagree. Many of the other results were omitted from the sample, so hits are more common in it than they were. On the % scale 0 is the no-effect control and ±100 the full control effect.

SMILES	Methyltransferases
O=S(=O)(NCc1cccnc1-c1ccc(F)cc1)c1ccc(F)cc1	i
COc1cc(C(=O)OC[C@H]2O[C@@H](OC(C)(C)C(=O)O)[C@H](O)[C@@H](O)[C@@H]2O)cc(OC)c1O	i
CN1C(=O)c2cc(NC(=O)c3cccc(N(C)C)c3)ccc2N2CCN=C12	i
CC(C)CCn1c(=O)c2ccc(C(=O)NCC(C)C)cc2n2c(=O)n(Cc3ccccc3Cl)nc12	i
CC1CCN(S(=O)(=O)c2ccc3c(ccn3CC(=O)NCc3ccccc3)c2)CC1	i
COC(=O)C1=C2Nc3ccccc3C23CCN2CCCC(C(C)O)(C1)C23 (stereo not drawn)	+
CCCn1c(=O)c2ccc(C(=O)NC3CCCC3)cc2n2c(=O)n(CC(=O)NC(C)CC)nc12 (stereo not drawn)	i
Cc1ccc(N2C(=O)c3cc(C(C)(C)C)nn3CC2(C)C(=O)NC2CCCCC2)cc1C (stereo not drawn)	i
CCOCCCNC(=O)C1c2c(n(C)c3ccccc23)SCC(=O)N1c1ccc(CC)cc1 (stereo not drawn)	i
CC(C)CCn1c(=O)c2ccc(C(=O)NC3CCCC3)cc2n2c(=O)n(Cc3ccccc3)nc12	i
CN1C(=O)c2cc(C(=O)NCc3ccccc3F)nn2CC1(C)C(=O)NCc1ccccc1 (stereo not drawn)	i
CCc1ccc(NS(=O)(=O)c2ccc3[nH]c4c(c3c2)CCCC4)cc1	i
COc1ccc(OC)c2c1cc1n2CC(C)(C(=O)NC2CCCCC2C)N(Cc2ccco2)C1=O (stereo not drawn)	i
CCOC(=O)c1cc(Nc2ccccc2)c2cc(Cl)ccc2n1	i
CCC(C)NC(=O)Cn1nc2nc(Nc3ccc(F)cc3)ccn2c1=O (stereo not drawn)	i
CCCCN1C(=O)c2c(NC(C)=O)c3cc(F)ccc3n2CC1(C)C(=O)NCCC(C)C (stereo not drawn)	i
O=C(NCCCc1ccccc1)C1CN(C2CCCC2)C(=O)N1 (stereo not drawn)	i
C=CC(=O)Nc1ccc2ncnc(Nc3cccc(Br)c3)c2c1	+
COc1cccc(C(=O)COc2cc(O)c3c(=O)cc(-c4ccccc4)oc3c2)c1	i
COc1ccc(/C=C/C(=O)O[C@@H]2[C@@H](O[C@@H]3O[C@H](CO)[C@@H](O)[C@H](O)[C@H]3O)[C@@H](O)[C@H](O[C@H]3C4C=CO[C@@H](O[C@@H]5O[C@H](CO)[C@@H](O)[C@H](O)[C@H]5O)C4[C@@]4(CO)O[C@@H]34)O[C@H]2C)cc1 (stereo partly drawn)	i
CCc1ccc(N2C(=O)c3cc4sccc4n3CC2(C)C(=O)NC2CCCCC2)cc1 (stereo not drawn)	i
O=C(NCc1ccc(F)cc1)c1ccc2c(=O)nc3c(-c4ccc(F)cc4)n[nH]n3c2c1	i
CCCn1c(=O)c2ccc(C(=O)NC3CCCCC3)cc2n2c(=O)n(Cc3ccccc3)nc12	i
CC(C)Cn1c(=O)c2ccc(C(=O)NC(C)C)cc2n2c(SCC(=O)NC(C)(C)C)nnc12	i
COC[C@H]1C[C@@H](NC(=O)Nc2cccnc2)[C@H](O)[C@@H]1O	i
SMILES	Methyltransferases
COc1ccccc1CNC(=O)c1cc2n(n1)CC(C)(C(=O)NCc1ccccc1)N(C)C2=O (stereo not drawn)	i
COc1c2c(c(C)c3c1C(=O)OC3)O[C@@]1(C)C[C@@H](OC(C)=O)[C@]34O[C@](OC)(CC[C@]3(C)[C@H]1C2)OC4(C)C	+
CN(CCCN1C(=O)c2cc3occc3n2CC1(C)C(=O)NC1CCCCC1)C1CCCCC1 (stereo not drawn)	i
CC(C)CCNC(=O)C1c2c(n(C)c3ccccc23)SCC(=O)N1Cc1cccs1 (stereo not drawn)	i
C[C@H](Nc1cc2c(-c3ccc4c(c3)OCO4)noc2cn1)c1ccccc1	+
COc1c(O)cc2c(c1O)[C@@H]1O[C@H](CO)[C@@H](O)[C@H](O)[C@H]1OC2=O	+
CC1(C(=O)NC2CCCC2)Cn2cnc(C(=O)NCCCc3ccccc3)c2C(=O)N1C1CC1 (stereo not drawn)	i
CNC(=O)c1ccccc1Nc1nc(Nc2ccc3c(c2OC)CCCC(N2CCN(CCO)CC2)C3)ncc1Cl (stereo not drawn)	+
COC(=O)c1ncn2c1C(=O)N(Cc1ccccc1Cl)C(C)(C(=O)NC1CCCCC1)C2 (stereo not drawn)	i
C=CCn1c(=O)c2c(nc(-c3ccc(S(=O)(=O)O)cc3)n2C)n(C)c1=O	i
Cc1ccc(CCNC(=O)c2ncn3c2C(=O)N(C2CC2)C(C)(C(=O)NC2CCCC2)C3)cc1 (stereo not drawn)	i
Cc1ccn(-c2cc(Cl)ccc2[C@@H](Oc2cc(-c3ccc(C[C@H](N)C(=O)O)cc3)nc(N)n2)C(F)(F)F)n1	+
CCOc1ccc(C(=O)Cn2nc3n(C(C)C)c(=O)c4ccc(C(=O)NCC(C)C)cc4n3c2=O)cc1	i
CC(C)CCNC(=O)C1(C)Cn2c(nc3ccccc32)C(=O)N1Cc1ccccc1Cl (stereo not drawn)	i
CCCCNC(=O)Cn1ccc2cc(S(=O)(=O)N3CCC(C)CC3)ccc21	i
CC(C)C[C@H](CO)Nc1nc(S[C@@H](C)c2ccccc2)nc2nc(N)sc12	+
CCOc1ccc(CCNS(=O)(=O)c2ccc3[nH]c(=O)[nH]c3c2)cc1OCC	i
O=C(CCc1nnc2n(Cc3ccccc3Cl)c(=O)c3ccccc3n12)N1CCC(Cc2ccccc2)CC1	i
CN(C)CCNC(=O)c1cc2n(n1)CC(C)(C(=O)NCc1ccccc1)N(C)C2=O (stereo not drawn)	i
CCc1ccc(NC(=O)c2cc3n(n2)CC(C)(C(=O)NC2CCCCC2)N(C)C3=O)cc1 (stereo not drawn)	i
O=C(c1cc(O)c(O)c([N+](=O)[O-])c1)c1ccccc1F	+
O=C(NCc1ccc2c(c1)OCO2)c1ccc2c(=O)nc3c(-c4ccc(Cl)cc4)n[nH]n3c2c1	i
COC(=O)c1ccc2c(=O)[nH]c3c(C(=O)NCc4ccc5c(c4)OCO5)sc(=S)n3c2c1	i
COc1ccc(CN2C(=O)c3cc(C(C)(C)C)nn3CC2(C)C(=O)NC2CCCCCC2)cc1 (stereo not drawn)	i
CC(C)Cn1c(=O)c2ccc(C(=O)NC(C)C)cc2n2c(SCC(=O)NC3CCCC3)nnc12	i
SMILES	Methyltransferases
COc1ccc(CNC(=O)c2cc3n(n2)CC(C)(C(=O)NCc2ccc(C)cc2)N(C)C3=O)cc1OC (stereo not drawn)	i
Cc1ccc(CSc2nnc3n(CCCOC(C)C)c(=O)c4cc(Cl)ccc4n23)cc1	i
CCOCCCN1C(=O)c2cc(-c3ccccc3)nn2CC1(C)C(=O)NCc1ccccc1 (stereo not drawn)	i
Cc1ccc(Cn2c(=O)c3ccc(C(=O)NCC(C)C)cc3n3c(=O)n(Cc4ccccc4)nc23)cc1	i
CCOc1ccc(-c2ccc(Cn3c(CC(C)(C)C(=O)O)c(SC(C)(C)C)c4cc(OCc5ccc(C)cn5)ccc43)cc2)cn1	+
CCOC(=O)C1CCCN(S(=O)(=O)c2ccc3[nH]c(=O)[nH]c3c2)C1 (stereo not drawn)	i
CCCn1c(=O)c2ccc(C(=O)NC(C)C)cc2n2c(SCC(=O)NC(C)C)nnc12	i
CCCCCOc1ccc2c(-c3ccccc3)cc(=O)oc2c1	i
O=C(CCCc1nnc2n3nc(-c4ccccc4)nc3c3ccccc3n12)NCc1ccc(Cl)cc1	i
O=c1c2ccccc2n2c(SCc3cccc(F)c3)nnc2n1Cc1ccc(F)cc1	i
COc1cc2c(CCNC(C)=O)c[nH]c2cc1O	+
